The list is not random: actives were taken first. Their share in the collection is about 6.5%.
LASV entry inh: Lassa virus entry inhibition; Lassa virus pseudotype entry inhibition, cell reporter; Potency, µM (series often up to 37.9 µM), for the others: at the top dose activity change, negative = inhibition, hits mostly inhibitors; 300,000 compounds, 1.2% hits; AID 540256; calls by dose curve; tested in HEK293 cells; note: potency is the fitted concentration of half-maximal effect; nearly all actives have a fitted effect of over 50% in size
VACV Venus inh: inhibitors of vaccinia virus (Venus reporter); 330,000 compounds, 0.46% hits; Potency, µM (highest dose often 36.5 µM), without a hit: at the highest dose activity change, negative = inhibition, actives largely listed as inhibitors; Vaccinia virus Venus reporter expression, fluorescence; calls by dose curve; tested in A549 cells; note: potency is the fitted concentration of half-maximal effect; nearly all actives have a fitted effect of over 30% in size
Marburg entry inh: Marburg virus entry inhibition; Marburg virus pseudotyped entry inhibition, cell reporter; 300,000 compounds, 1.8% hits; AID 540276; Potency, µM (series often up to 37.8 µM), inactives show at the highest dose activity change, negative = inhibition, most hits filed as inhibitors; calls by dose curve; tested in HEK293 cells; note: potency is the fitted concentration of half-maximal effect
FMDV inh: blocks foot and mouth disease virus | 410,000 compounds, 1.2% hits | FMDV antiviral cell-based qHTS | Potency, µM (top dose mostly 57.9 µM), for the others: at the top dose activity change, negative = inhibition, hits mostly inhibitors | AID 1159524; calls by dose curve; tested in HEK293T cells; note: read-out not given here; potency is the fitted concentration of half-maximal effect; nearly all actives have a fitted effect of over 45% in size
HCMV antiviral: inhibitors of human cytomegalovirus | HFF cells, HCMV-luciferase reporter, 72 h; stronger effect = lower value | activity change, negative = inhibition, % at 57.5 µM | 410,000 compounds, 4.5% hits | AID 1259415; in the data active = activity change below about -60%; inconclusive = no clear call, values can overlap the other calls; inactive = above about -39%
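Two compound doses tested in HFFs infected with HCMV-luciferase, MOI 1 PFU/cell, 72 h at 37C. Lysate luminescence read with OneGlo; data normalized against buffer-only and 10uM Salinomycin inhibitor controls.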
Vaccinia mCherry: vaccinia inhibition (mCherry reporter); 310,000 compounds, 0.63% hits; Potency, µM (doses to about 36.5 µM), for the others: at the top dose activity change, negative = inhibition, hits mostly inhibitors; Vaccinia virus mCherry reporter infection, fluorescence; calls by dose curve; tested in A549 cells; note: potency is the fitted concentration of half-maximal effect; nearly all actives have a fitted effect of over 35% in size
* marks the source's active call; other numbers are inactive results; ! = not active in a repeat; [ ] = dose if it differs, or a comment. % is set by controls: 0 for no effect and ±100 for the full control effect.

For CN(C)CCCNc1nccc(N2CCN(C)CC2)n1 the results were VACV Venus inh -10% and Vaccinia mCherry -6%.
Cc1oc(-c2cccc(NC(=O)c3ccccn3)c2)nc1CNC(=O)c1ccc(C(F)(F)F)cc1 was read as VACV Venus inh -7%, FMDV inh 41% and Vaccinia mCherry -19%.
For CC(C)c1ccc(CNCc2ccccc2)cc1 the results were LASV entry inh 13%, VACV Venus inh -13%, Marburg entry inh 18µM*, HCMV antiviral inconclusive and Vaccinia mCherry -3%.
`CCN(CC)S(=O)(=O)c1ccc(NC(=O)[C@H](CSCc2ccccc2)N2Cc3ccccc3C2=O)cc1` gave LASV entry inh -3%[46.1 µM], VACV Venus inh -24%, Marburg entry inh inconclusive, FMDV inh -12%, HCMV antiviral 64 and Vaccinia mCherry inconclusive.
For CC(CN1CCOCC1)OC(=O)c1cccs1 (stereo not drawn) the results were LASV entry inh 21%, VACV Venus inh -4%, Marburg entry inh -1%, FMDV inh -3% and HCMV antiviral 39.
`O=C(CSCc1ccc(F)cc1)N1CCOCC1` gave LASV entry inh 12%, Marburg entry inh 4%, FMDV inh 49% and HCMV antiviral 39.
Screening COC(=O)c1ccc(OCC2c3cc(OC)c(OC)cc3CCN2C(=O)Cc2ccc(OC)cc2)cc1 (stereo not drawn) returned LASV entry inh inconclusive, VACV Venus inh 1%, FMDV inh inconclusive, HCMV antiviral 9 and Vaccinia mCherry -6%.
Cc1ccccc1Nc1oc(-c2ccccc2)nc1-c1cccc2ccccc12 was read as Marburg entry inh 7%[14.2 µM].
`CCCOCCOC(=O)c1[nH]c2c(c1C)C(=O)CC(c1cc(OC)ccc1OC)C2` (stereo not drawn) gave VACV Venus inh -26%, FMDV inh inconclusive, HCMV antiviral -80* and Vaccinia mCherry inconclusive.
For Cc1ccc(SCCC(=O)N/N=C/c2ccccc2O)cc1 the results were LASV entry inh inconclusive, VACV Venus inh 1%, Marburg entry inh inconclusive, FMDV inh 4%, HCMV antiviral -85* and Vaccinia mCherry -26%.
For CN1C(=O)Cc2cc(S(=O)(=O)N3CCN(c4ccc(Cl)cc4)CC3)ccc21 the results were LASV entry inh -8%[46.1 µM], VACV Venus inh -5%, Marburg entry inh 21%[46.1 µM], FMDV inh -18%, HCMV antiviral active! and Vaccinia mCherry -21%.
For Fc1cccc(Nc2ncnc3[nH]ncc23)c1 the results were FMDV inh -19% and HCMV antiviral inconclusive.
For CC(C)c1ccc(NC(=O)C(c2ccc3c(c2)OCO3)N2CCCCC2)cc1 (stereo not drawn) the results were VACV Venus inh -13%, FMDV inh -2%, HCMV antiviral -5 and Vaccinia mCherry -7%.
`COc1cccc(C2C3=C(Nc4[nH]n(-c5ccccc5)c(=O)c42)c2ccccc2C3=O)c1` (stereo not drawn) gave LASV entry inh -4% and Marburg entry inh 2%.
C=CCNC(=O)c1ccc(OC2CCN(S(=O)(=O)N(C)C)CC2)cc1 was read as LASV entry inh 17%, VACV Venus inh -6%, Marburg entry inh 29%[14.2 µM], FMDV inh 0%, HCMV antiviral -17 and Vaccinia mCherry 3%.
Screening O=C(Nc1ccc(-c2csc(Nc3ccccc3)n2)cc1)c1cccc(C(F)(F)F)c1 returned VACV Venus inh inconclusive, FMDV inh inconclusive, HCMV antiviral -81* and Vaccinia mCherry inconclusive.
`CCOC(=O)C1=C[C@@H](C(C)(C)C)N(S(=O)(=O)c2ccc(C)cc2)[C@H]1c1ccc(Cl)c(Cl)c1` gave VACV Venus inh -5%, FMDV inh inconclusive, HCMV antiviral -88* and Vaccinia mCherry inactive.
For COC(=O)N[C@H](C(C(=O)OC)=C(C)NCc1ccccc1)c1ccc(Cl)cc1 the results were Marburg entry inh -17%[14.2 µM].
Cc1ccc(N(C(=O)Nc2ccccc2)C2=NCCC2)cc1 was read as LASV entry inh -11%[46.1 µM], VACV Venus inh -16%, Marburg entry inh 26%[46.1 µM], FMDV inh -17%, HCMV antiviral -35 and Vaccinia mCherry inactive.
`CCc1cccc(C)c1NC(=O)c1cc(C)nc2c1c(C)nn2-c1cccc(Cl)c1C` gave LASV entry inh 1%[46.1 µM], VACV Venus inh -4%, FMDV inh -10%, HCMV antiviral 1 and Vaccinia mCherry -3%.
For COCC(=O)Nc1cc(C(=O)NC2C3CC4CC2CC(O)(C4)C3)cc2nc(-c3ccccc3)n(C)c12 (stereo not drawn) the results were VACV Venus inh -4%, FMDV inh -10% and Vaccinia mCherry -12%.
`Cc1ccc(NC(=O)CCCSc2ccccc2)cc1S(=O)(=O)N1CCOCC1` gave LASV entry inh inconclusive, VACV Venus inh -20%, Marburg entry inh inconclusive, FMDV inh 28µM*, HCMV antiviral -6 and Vaccinia mCherry inconclusive.
`COc1ccc(/C=N\n2nnc3ccccc32)cc1` gave LASV entry inh 1.4µM*, VACV Venus inh -6%, Marburg entry inh 2µM*, FMDV inh -85%, HCMV antiviral -3 and Vaccinia mCherry -11%.
`CCCCc1ccccc1NC(=S)NC1CCCC1` gave LASV entry inh inconclusive, VACV Venus inh 4%, Marburg entry inh -15%[46.1 µM], FMDV inh 7%, HCMV antiviral -66* and Vaccinia mCherry inactive.
Screening Cc1cccc(NC(=O)C(c2ccccc2)N2Cc3ccccc3C2=O)c1C (stereo not drawn) returned LASV entry inh -1%[46.1 µM], VACV Venus inh -7%, FMDV inh 16%, HCMV antiviral -74* and Vaccinia mCherry inactive.
For COc1ccc(C2CCCN2C(=O)Nc2ccc(Cl)cc2)cc1OC (stereo not drawn) the results were VACV Venus inh -21%, FMDV inh -8%, HCMV antiviral -72* and Vaccinia mCherry inactive.
Screening Cc1ccc(C(=O)N(Cc2cc3cc4c(cc3nc2N2CCOCC2)CCC4)CC2CCCO2)s1 (stereo not drawn) returned VACV Venus inh -4%, FMDV inh 14% and Vaccinia mCherry -6%.
Screening CCc1c(-c2ccccc2)nc2sc3c(c2c1N)CCCC3 returned LASV entry inh inconclusive, VACV Venus inh inconclusive, Marburg entry inh inconclusive, FMDV inh -50%, HCMV antiviral -92* and Vaccinia mCherry inconclusive.
O=C(CCCC(=O)N/N=C\c1ccccn1)N/N=C\c1ccccn1 was read as LASV entry inh 4%, VACV Venus inh -7%, Marburg entry inh 0%, FMDV inh -19%, HCMV antiviral -32 and Vaccinia mCherry -3%.

Screens as filed in PubChem.
